Experimental data taken from PubChem BioAssay AID1159580 (chemical genetic matrix, 2015).
About 2,000 (36%) of roughly 5,500 compounds were called active. About 18% were inconclusive and are not listed. No stated cut-off is given here; in the data, active means normalized growth mostly below about 0.91 (no sharp cut-off); inconclusive means no clear call, values can overlap the other calls; inactive means mostly above about 0.92. Some of the results follow.

Test: chemical genetic growth profiling, strain panel (AID 1159580);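 further: tested at 20 µM; growth read once vehicle control cultures reached saturation at 30 °C; 1 = growth at the plate median or of vehicle wells; lower values mean less growth of the strain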
Settings: S. cerevisiae deletion strains, growth OD

Measured: normalized growth

COc1ccc2c(c1)c(CC(=O)O)c(C)n2Cc1ccc(F)cc1
inactive: locus YAL040C, strain CLN3, active compounds read low 0.985 | locus YCL061C, strain MRC1 (second series), active compounds read low 1.01 | locus YDR363W, strain ESC2, active compounds read low 1 | locus YER002W, strain NOP16, active compounds read low 0.999 | locus YGR078C, strain PAC10, active compounds read low 1.01 | locus YMR307W, strain GAS1, active compounds read low 0.99 | locus YNL128W, strain TEP1, active compounds read low 0.993 | locus YNL175C, strain NOP13, active compounds read low 1 | locus YNL197C, strain WHI3, active compounds read low 0.991 | locus YNL224C, strain SQS1, active compounds read low 0.985 | locus YNL322C, strain KRE1, active compounds read low 1.01 | locus YOR083W, strain WHI5 (second series), active compounds read low 1.02 | locus YPL055C, strain LGE1, active compounds read low 1.01 | locus YPL241C, strain CIN2, active compounds read low 1.01
